In assay [1] the test system is Wnt5a (protein binding on small-molecule microarray). Nature of the assay: Wnt5a binders on small-molecule microarray, primary screen, biophysical, 635/667 nm fluorescence (AID 1142).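 Further: fluorescence read at 667 nm with signal to noise per printed feature.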 The following applies: 635 nm fluorescence, higher = more signal.
A short description of assay [2]: cell viability in Huh7 cells, primary screen, cytotoxicity control for HCV replication inhibitor project, CellTiter-Glo luminescence, basal, 48 h (AID 1143).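 Further: Huh7 hepatoma cells carrying a hepatitis C replication reporter with no stimulus; test concentration not given here.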 The conditions noted are these: Huh7 HCV replicon, higher = more signal, called active from +8 up or from −8 down.
The nature of assay [3]: P. aeruginosa biofilm formation inhibitors, primary screen, PAO1 strain, BacTiter-Glo luminescence, LB-PBS (AID 1144). The conditions noted are these: 12 h, higher = more signal.
The nature of assay [4]: CREB reporter modulators without forskolin, primary screen, cell-based, PC12, CRE-LacZ reporter, unstimulated (AID 1145). The conditions noted are these: no forskolin, luminescence, 4.5 h, higher = more signal, called active from +8 up or from −8 down.
Assay [5] is described as follows: CREB reporter modulators under forskolin, primary screen, cell-based, PC12, CRE-LacZ reporter, forskolin-stimulated (AID 1146).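 Further: PC12 cells with 6xCRE LacZ reporter stimulated by forskolin 10 µM; beta-galactosidase reporter signal reflecting CREB driven transcription.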 The conditions noted are these: luminescence, 4.5 h, higher = more signal, called active from +8 up or from −8 down.
Assay [6] deals with Streptavidin (Streptomyces avidinii) (UniProt P22629). Nature of the assay: streptavidin binders on small-molecule microarray, primary screen, artefact control for SMM compound annotation, biophysical, 635/667 nm fluorescence (AID 1147).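 Further: signal reflects streptavidin binding to arrayed compounds as a control protein.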 The following applies: streptavidin binding, higher = more signal.
Chain of Streptavidin (Streptomyces avidinii) (P22629 whole entry, looked up): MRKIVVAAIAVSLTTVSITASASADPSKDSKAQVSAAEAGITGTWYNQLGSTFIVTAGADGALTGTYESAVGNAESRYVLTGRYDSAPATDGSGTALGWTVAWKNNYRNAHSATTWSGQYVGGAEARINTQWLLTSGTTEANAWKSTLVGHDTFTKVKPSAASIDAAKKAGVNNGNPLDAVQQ
A short description of assay [7]: small-molecule binders of probe aInhba, primary screen, biochemical, small-molecule microarray, 635/667 nm fluorescence (AID 1148).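 Further: score merges 667nm spot fluorescence with signal-to-noise for antibody binding to printed compounds.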 The following applies: higher = more signal.
Assay [8] deals with Torsin-1A (Homo sapiens) (UniProt O14656). As to the kind of experiment: torsin A binders from cell lysate, primary screen, small-molecule microarray, wild-type, 635/667 nm (AID 1149). The conditions noted are these: COS7 hTOR1A-WT lysate, 635 nm fluorescence, higher = more signal.
Chain of Torsin-1A (Homo sapiens) (O14656 whole entry, looked up): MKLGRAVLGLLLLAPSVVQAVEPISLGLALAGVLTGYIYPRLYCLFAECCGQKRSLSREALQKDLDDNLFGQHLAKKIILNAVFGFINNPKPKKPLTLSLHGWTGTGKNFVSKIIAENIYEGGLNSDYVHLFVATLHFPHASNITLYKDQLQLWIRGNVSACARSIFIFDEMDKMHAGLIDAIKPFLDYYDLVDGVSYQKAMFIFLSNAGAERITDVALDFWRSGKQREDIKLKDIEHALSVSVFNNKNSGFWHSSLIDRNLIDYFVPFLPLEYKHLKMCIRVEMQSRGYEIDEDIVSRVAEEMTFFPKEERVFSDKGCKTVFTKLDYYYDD
Assay [9] has the same target. Nature of the assay: small-molecule binders of mutant TOR1A in lysate, primary screen, cell lysate, small-molecule microarray, COS7 lysate, 635/667 nm fluorescence (AID 1150).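 Further: score pools 667 nm emission and signal to noise measuring lysate protein binding.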 The following applies: COS7 hTOR1A mutant lysate, 635 nm fluorescence, higher = more signal.
Assay [10] concerns Sonic hedgehog protein (Shh). Nature of the assay: small-molecule binders of Shh protein, primary screen, biochemical, small-molecule microarray, 635/667 nm fluorescence (AID 1151).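 Further: Shh protein binding to compounds spotted on small-molecule microarray slides; score combines spot fluorescence intensity with signal-to-noise across triplicate slides.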 The following applies: small-molecule microarray binding, 635 nm fluorescence; higher = more signal.
The nature of assay [11]: E. coli DRC41 culture turbidity changes, primary screen, E. coli filamentation inducer project, strain DRC41, OD650, 48 h (AID 1152).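 Further: E. coli MC1000 strain DRC41 lacking acrAB efflux pump and sulA.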 The conditions noted are these: E. coli DRC41 (acrAB sulA), higher = more signal, called active from +8 up or from −8 down.
A short description of assay [12]: small-molecule binders of probe aLefty1, primary screen, biochemical, small-molecule microarray, 635/667 nm fluorescence (AID 1153).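 Further: score merges spot fluorescence with signal-to-noise ratio from the scanned slide images.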 The conditions noted are these: higher = more signal.
Assay [13] is described as follows: PSAC antagonists in infected red cells, primary screen, cell-based, P. falciparum Indochina, OD700, 1 h (AID 1154). The conditions noted are these: P. falciparum Indochina infected RBC osmotic lysis, higher = more signal, called active from +8 up or from −8 down.
A short description of assay [14]: PSAC antagonists in infected red cells, primary screen, cell-based, P. falciparum Indochina, OD700, 2 h (AID 1155).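 Further: lysis reports solute entry through the parasite surface anion channel PSAC; channel blockers reduce lysis of infected cells.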 The conditions noted are these: P. falciparum Indochina infected erythrocytes, osmotic lysis OD700; higher = more signal, called active from +8 up or from −8 down.
Assay [15] can be described thus: osmotic lysis modulators in infected erythrocytes, primary screen, PSAC antagonist project, cell-based, P. falciparum Indochina, OD700, 3 h (AID 1156). The conditions noted are these: higher = more signal, called active from +8 up or from −8 down.
Assay [16] is described as follows: PSAC antagonists in infected red cells, primary screen, cell-based, P. falciparum Indochina, OD700, 18 h (AID 1157). The conditions noted are these: P. falciparum Indochina infected erythrocytes, osmotic lysis OD700, 18 h; higher = more signal, called active from +8 up or from −8 down.
Assay [17] in a line: modulators of S6 phosphorylation in cells, primary screen, cell-based, A549, cytoblot, luminescence, serum-stimulated (AID 1158).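 Further: serum-stimulated A549 lung adenocarcinoma cells; signal is phosphorylated S6 detected by cytoblot immunostaining with HRP secondary.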 The following applies: A549 phospho-S6 cytoblot, 5 h, higher = more signal.
In assay [18] the target is NADPH oxidase 2 (Homo sapiens) (UniProt P04839). As to the kind of experiment: NOX2-dependent H2O2 signal modulators, primary screen, NOX inhibitor project, cell-based, HEK293-NOX2, PMA-stimulated, Amplex Red fluorescence (AID 1159). Further: test concentration not given here. The conditions noted are these: 45 min, higher = more signal, called active from +8 up or from −8 down.
Chain of NADPH oxidase 2 (Homo sapiens) (P04839 whole entry, looked up): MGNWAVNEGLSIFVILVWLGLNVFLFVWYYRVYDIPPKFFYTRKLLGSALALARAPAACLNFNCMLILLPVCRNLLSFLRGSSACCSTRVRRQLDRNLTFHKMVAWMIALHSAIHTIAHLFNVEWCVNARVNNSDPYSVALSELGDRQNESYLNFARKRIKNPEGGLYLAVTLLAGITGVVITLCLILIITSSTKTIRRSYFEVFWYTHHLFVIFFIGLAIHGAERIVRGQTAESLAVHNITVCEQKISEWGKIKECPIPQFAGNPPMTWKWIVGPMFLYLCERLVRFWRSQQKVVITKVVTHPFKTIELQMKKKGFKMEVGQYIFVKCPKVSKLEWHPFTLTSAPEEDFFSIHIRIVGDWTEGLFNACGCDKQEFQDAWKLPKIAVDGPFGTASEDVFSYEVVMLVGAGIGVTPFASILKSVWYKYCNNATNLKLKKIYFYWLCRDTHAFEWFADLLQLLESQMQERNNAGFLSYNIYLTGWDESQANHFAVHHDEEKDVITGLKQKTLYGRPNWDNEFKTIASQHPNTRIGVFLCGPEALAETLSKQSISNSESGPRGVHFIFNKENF
The target of assay [19] is NADPH oxidase 4 (Homo sapiens) (UniProt Q9NPH5). Nature of the assay: NOX4-dependent H2O2 signal modulators, primary screen, NOX inhibitor project, cell-based, HEK293-NOX4, tetracycline-induced, Amplex Red fluorescence (AID 1160). The conditions noted are these: 45 min, higher = more signal, called active from +8 up or from −8 down.
Chain of NADPH oxidase 4 (Homo sapiens) (Q9NPH5 whole entry, looked up): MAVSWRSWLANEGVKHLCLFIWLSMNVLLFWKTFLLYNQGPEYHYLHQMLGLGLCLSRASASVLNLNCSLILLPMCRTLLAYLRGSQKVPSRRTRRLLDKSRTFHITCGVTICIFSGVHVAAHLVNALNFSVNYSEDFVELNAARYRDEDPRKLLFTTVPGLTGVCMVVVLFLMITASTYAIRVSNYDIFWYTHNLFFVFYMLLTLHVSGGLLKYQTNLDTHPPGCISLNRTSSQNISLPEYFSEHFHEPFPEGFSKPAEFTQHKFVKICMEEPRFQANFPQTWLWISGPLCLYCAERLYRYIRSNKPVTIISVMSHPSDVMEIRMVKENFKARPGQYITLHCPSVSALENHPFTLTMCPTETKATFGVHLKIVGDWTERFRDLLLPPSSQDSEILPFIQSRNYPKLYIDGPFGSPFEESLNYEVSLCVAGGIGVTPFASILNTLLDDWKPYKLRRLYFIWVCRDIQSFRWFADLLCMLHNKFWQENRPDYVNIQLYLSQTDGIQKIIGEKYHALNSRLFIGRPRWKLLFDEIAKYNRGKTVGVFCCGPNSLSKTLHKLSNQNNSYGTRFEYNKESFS
For assay [20], the target named is NADPH oxidase 5 (Homo sapiens) (UniProt Q96PH1). As to the kind of experiment: NOX5-dependent H2O2 signal modulators, primary screen, NOX inhibitor project, cell-based, HEK293-NOX5, Amplex Red fluorescence (AID 1161). The following applies: HEK293-NOX5, ionomycin, 45 min, higher = more signal.
Chain of NADPH oxidase 5 (Homo sapiens) (Q96PH1 whole entry, looked up): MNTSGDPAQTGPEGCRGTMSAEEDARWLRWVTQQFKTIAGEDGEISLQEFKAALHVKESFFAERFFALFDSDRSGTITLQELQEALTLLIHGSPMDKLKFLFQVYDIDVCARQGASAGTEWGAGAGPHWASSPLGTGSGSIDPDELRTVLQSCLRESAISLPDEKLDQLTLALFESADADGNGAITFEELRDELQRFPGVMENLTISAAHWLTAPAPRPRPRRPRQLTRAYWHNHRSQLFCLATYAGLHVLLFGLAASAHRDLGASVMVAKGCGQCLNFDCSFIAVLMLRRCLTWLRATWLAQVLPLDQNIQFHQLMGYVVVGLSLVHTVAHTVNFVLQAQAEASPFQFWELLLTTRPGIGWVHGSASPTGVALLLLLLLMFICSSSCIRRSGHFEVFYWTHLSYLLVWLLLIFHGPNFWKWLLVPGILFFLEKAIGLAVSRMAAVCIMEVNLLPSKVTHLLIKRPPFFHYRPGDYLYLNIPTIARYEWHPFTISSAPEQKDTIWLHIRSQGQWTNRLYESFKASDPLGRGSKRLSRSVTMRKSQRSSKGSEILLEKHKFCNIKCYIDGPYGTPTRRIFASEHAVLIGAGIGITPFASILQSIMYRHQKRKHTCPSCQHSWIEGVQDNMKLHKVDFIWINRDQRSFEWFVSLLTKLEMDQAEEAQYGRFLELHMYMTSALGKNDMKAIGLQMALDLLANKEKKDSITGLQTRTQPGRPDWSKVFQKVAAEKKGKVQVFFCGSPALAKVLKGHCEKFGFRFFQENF

SMILES strings stand for the structures. Activity calls are given as the source filed them. Unless noted, how the calls were made is not given here.

Regarding `C=CCNC(=O)[C@@H]1[C@H]2C(=O)O[C@H](c3ccccc3)[C@H](c3ccccc3)N2[C@H](c2ccc(OCCO)cc2)[C@@]12C(=O)Nc1ccc(C#CCNC(N)=O)cc12`, the composite z-score is 0.0977 in assay [1]; 0.987 in assay [6]; -0.0195 in assay [7]; 0.564 in assay [8]; 0.19 in assay [9]; 0 in assay [10]. In addition, in assay [12], the composite z-score worked out at 0.124. In addition, the z-score was 0.414 (inactive) in [2]; 0.0575 (inactive) in assay [3]; 0.155 (inactive) in assay [4]; 0.0297 (inactive) in [5]; -0.582 (inactive) in [11]; 2.55 (inactive) in assay [13]. In addition, the z-score in assay [14] is 0.268 (inactive); in [15] it was 0.422 (inactive); in assay [16], -0.0239 (inactive); in assay [17] it was 0.386; in [18], 1.88 (inactive); in [19] it was 1.2 (inactive). In assay [20], the z-score was -0.268.

For the compound `CCCN1C(=O)[C@@]2(c3ccc([N+](=O)[O-])cc3)CC(=O)N(C3CCCCC3)[C@@H]2c2ccc(CO)cc21`, the composite z-score was 0.0899 in assay [1]; -0.397 in [6]; -0.168 in assay [7]; 0.515 in assay [8]; -0.187 in assay [9]; 1.08 in [10]. The same compound showed a composite z-score in assay [12] of -0.5. For the same compound, the z-score in assay [2] was 0.677 (inactive); in assay [3], -0.0723 (inactive); in [4], 0.389 (inactive); in [5] it was -0.131 (inactive); in assay [11], -1.45 (inactive); in [13] it was -0.0987 (inactive). The z-score in assay [14] was 0.636 (inactive); in assay [15], -0.203 (inactive); in assay [16], 0.0577 (inactive); in assay [17] it was -0.504; in assay [18], -0.955 (inactive); in assay [19] it was -0.281 (inactive). The z-score in assay [20] was -0.19.

`CC1CC/C=C\[C@H]2OC34C=CCN(C(C)C)C(=O)[C@H]3N(C(C)CO)C(=O)[C@@H]4C2C(=O)O1` (stereo not given in full): the composite z-score in assay [1] is -0.293; in assay [6] it was -0.447; in assay [7], 1.09; in [8], 0.0269; in assay [9], -0.381; in assay [10], 1.09. Besides, the composite z-score in assay [12] worked out at 0.0043. The z-score was 0.143 (inactive) in [2]; -0.657 (inactive) in [3]; -1.04 (inactive) in assay [4]; -0.627 (inactive) in [5]; 1.9 (inactive) in [11]; 1.07 (inactive) in assay [13]. For the same compound, the z-score is 0.217 (inactive) in assay [14]; 1.06 (inactive) in assay [15]; 0.184 (inactive) in [16]; 1.65 in [17]; 0.273 (inactive) in assay [18]; -0.381 (inactive) in assay [19]. This compound yielded a z-score in assay [20] of 1.45.

As for `[N-]=[N+]=NCc1ccccc1[C@H]1OC(c2ccc(OCCCO)cc2)=N[C@@]1(CCS(=O)(=O)c1ccccc1)C(=O)NCCN1CCOCC1`, the composite z-score was 0.806 in assay [1]; 0.38 in assay [6]; 0.54 in assay [7]; 0.234 in assay [8]; 0.183 in [9]; -0.597 in [10]. In assay [12], this compound showed a composite z-score of 0.877. The z-score in assay [2] is -0.712 (inactive); in assay [3] it was -0.561 (inactive); in [4], 0.115 (inactive); in [5], -0.871 (inactive); in assay [11], -0.265 (inactive); in [13] it was 27.1 (active). The z-score in [14] is 13.2 (active); in [15], 1.38 (inactive); in [16] it was 1.99 (inactive); in assay [17], -0.124; in assay [18], 0.636 (inactive); in [19] it was 1.33 (inactive). The compound also returned a z-score in assay [20] of 1.65.

In the case of `C=CC[C@H](O)c1ccc(O)c(F)c1`, the composite z-score in assay [1] is -0.863; in [6], -1.39; in [7], -0.0429; in assay [8] it was -3.98; in assay [9] it was -1.66; in assay [10], -1.11. Besides, in assay [12], the composite z-score was -0.555. Also, the z-score in [2] is -0.48 (inactive); in assay [3], -0.955 (inactive); in assay [4], -0.0392 (inactive); in assay [5] it was -0.535 (inactive); in assay [11], -0.421 (inactive); in assay [13], 0.307 (inactive). Further, the z-score in assay [14] was 0.131 (inactive); in assay [15], -0.304 (inactive); in [16] it was 0.255 (inactive); in assay [17], -0.165; in assay [18] it was -1.32 (inactive); in [19] it was -0.305 (inactive). In addition, in [20], the z-score worked out at 0.113.

With `COc1cc2c(cc1OC)CN(C(=O)[C@@H]1[C@H]3C(=O)O[C@H](c4ccccc4)[C@H](c4ccccc4)N3[C@H](c3ccc(O)cc3)[C@@]13C(=O)Nc1ccc(C#CC4=CCCCC4)cc13)CC2`, the composite z-score in assay [1] was found to be 0.236; in assay [6], 1.03; in assay [7], 0.271; in [8] it was 0.335; in [9], 0.794; in assay [10], 1.07. In addition, the composite z-score in assay [12] was found to be 0.298. For the same compound, the z-score in assay [2] is -1.56 (inactive); in [3] it was -0.376 (inactive); in assay [4] it was -0.375 (inactive); in assay [5], -0.493 (inactive); in assay [11] it was 2.03 (inactive); in [13], 1.18 (inactive). The z-score in assay [14] was 0.925 (inactive); in assay [15] it was 1.2 (inactive); in assay [16], 1.23 (inactive); in [17], 0.458; in assay [18], 1.36 (inactive); in assay [19] it was 1.03 (inactive). This compound registered a z-score in assay [20] of -0.337.

As for `[N-]=[N+]=NCc1ccccc1[C@H]1OC(c2ccc(OCCCO)cc2)=N[C@@]1(Cc1ccccc1N=[N+]=[N-])C(=O)O`, the composite z-score was 0.322 in assay [1]; 1.55 in assay [6]; 0.147 in assay [7]; 0.136 in [8]; 0.691 in [9]; -0.141 in assay [10]. The composite z-score in assay [12] was 0.479. Besides, the z-score in assay [2] is -1.16 (inactive); in assay [3] it was 0.159 (inactive); in assay [4], -0.137 (inactive); in [5], -0.763 (inactive); in [11] it was -1.17 (inactive); in assay [13], 22.2 (active). Besides, the z-score in [14] is 3.83 (inactive); in [15] it was 0.0591 (inactive); in assay [16], 0.395 (inactive); in assay [17], -0.314; in assay [18], 0.831 (inactive); in assay [19], 0.982 (inactive). This compound also came in with a z-score in assay [20] of 1.51.

On to `COC(=O)[C@@]1(Cc2ccccc2)[C@H]2c3cc(C(=O)N(C)C)n(Cc4ccc(Cl)c(C(F)(F)F)c4)c3C[C@H]2CN1C(=O)c1ccccc1`, for which the composite z-score is 0.498 in assay [1]; 1.56 in [6]; 0.63 in [7]; -0.172 in [8]; 0.0947 in assay [9]; 1.31 in [10]. This compound also came in with a composite z-score in assay [12] of 0.936. The z-score in assay [2] was -3.79 (inactive); in assay [3], 0.821 (inactive); in assay [4] it was 0.583 (inactive); in assay [5], -0.244 (inactive); in [11], -2.34 (inactive); in assay [13] it was 2.46 (inactive). Moreover, the z-score is 0.943 (inactive) in assay [14]; 0.453 (inactive) in assay [15]; 1.18 (inactive) in [16]; -0.114 in assay [17]; 0.0852 (inactive) in [18]; -0.895 (inactive) in assay [19]. The z-score in assay [20] is -1.92.
